Tgondii IFNg = blocks Toxoplasma gondii growth in the presence of IFN-gamma; activity change, negative = inhibition, % (no concentration beside the values); AID 1259416; 69,000 compounds, 3.8% hits; Toxoplasma gondii growth in IFN-gamma-treated host cells; stronger effect = lower value; in the data active = activity change below about -70%, passing the limit was not always enough;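 note: host cells are HeLa cells infected with Toxoplasma gondii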
* hit, by the source's call. Many of the other results were omitted from the sample, so hits are more common in it than they were.

SMILES	Tgondii IFNg
CC(C)CCN1Cc2c(C(=O)Nc3cccc(F)c3)ncn2-c2ccccc2S1(=O)=O	-83.5*
CC(C)c1nnc(NC(=O)CSCC(=O)Nc2cccc3ccccc23)s1	34.3
Cc1ccc2c(Cl)cc(Cl)c(O)c2n1	-81.5*
COc1ccccc1-c1ccc(NC(C)c2cnn(C)c2)nn1 (centres undefined)	2.8
CC(=O)c1cc(-c2cccc3cccnc23)ccc1O	-27.5
c1ccc(-n2ncc3c(NC4CCCCCCCCCCC4)ncnc32)cc1	30.1
O=c1c(Nc2ccccc2)c(Nc2ccccc2)c1=O	-81.9*
CC1CCN(Cc2nc3ccccc3n2C)CC1	-23.1
CN1CCCC1CCNC(=O)CC(=O)Nc1ccc(F)c(Cl)c1 (centres undefined)	-47.0
O=C(CSc1cccc2cccnc12)OCC(=O)c1ccccc1	-89.3*
COc1ccc(S(=O)(=O)Nc2ccc3c(c2)CCC(=O)N3CC(C)C)cc1	29.6
Cc1cc2ncn(CCC(=O)O)c2cc1C	29.6
COc1cccc(CNC(=O)c2c(O)c3ccccc3n(-c3ccccc3)c2=O)c1	-5.0
O=C(NCc1cccnc1)c1c(O)c2ccccc2n(-c2ccccc2)c1=O	-5.1
CC1(C)CCC(CN2CCN(c3ccc(C(=O)NS(=O)(=O)c4ccc(NCC5CCOCC5)c([N+](=O)[O-])c4)c(Oc4cnc5[nH]ccc5c4)c3)CC2)=C(c2ccc(Cl)cc2)C1	-79.9*
CCNC(=O)[C@H]1O[C@@H](n2cnc3c(N)nc(NCCc4ccc(CCC(=O)O)cc4)nc32)[C@@H](O)[C@@H]1O	22.3
CCOc1cccc(-c2noc(-c3c(O)c4cccc(Cl)c4n(C)c3=O)n2)c1	67.1
O=S(=O)(Cc1ccc(Cl)cc1)CC(O)COc1ccc(F)cc1 (centres undefined)	19.2
Cc1ccc(C)c(NC(=O)c2nc(Nc3ccccc3)c3ccccc3n2)c1	-60.7
Cc1ccc(Nc2nc(C(=O)Nc3ccc(C)c(C)c3)nc3ccccc23)cc1	44.1
C=C(C)[C@@H]1CC[C@]2(C(=O)O)CC[C@]3(C)[C@H](CC[C@@H]4[C@@]5(C)CC[C@H](OC(=O)CC(C)(C)C(=O)O)C(C)(C)[C@@H]5CC[C@]43C)[C@@H]12	-73.2*
Cc1cc(NC(=O)c2nnn(Cc3nc(-c4cccc(Cl)c4)oc3C)c2C)ccc1Br	67.4
Cc1ccc(O[C@H]2C[C@H]3CN(Cc4nccn4C)CCN3C2)cc1	-4.3
C=C(C)COc1cccc(C(=O)N(C)CC2(CO)CCOCC2)c1	13.4
CN(C)c1cc(C(=O)Nc2ccccc2OCC2CCCCO2)ccn1 (centres undefined)	-8.1
SMILES	Tgondii IFNg
CCc1ccccc1NC(=O)C(=O)N1CCOC2(CNCCOC2)C1 (centres undefined)	-22.7
CCc1ccccc1NC(=O)N1CCC2(CC1)NC(=O)c1ccccc1N2CC	-31.6
CCCC(=O)N1CCc2c([nH]c3ccccc23)C1c1cccc(OCC)c1 (centres undefined)	496.6
Cc1cc(C)n(Cc2nc(-c3ccc(NC(=O)c4ccccc4)cc3)oc2C)n1	1.2
COc1ccccc1-c1nc(Cc2noc(-c3ccccn3)n2)c(C)o1	28.0
CCCN1C(=O)CCc2cc(NS(=O)(=O)c3cccs3)ccc21	5.5
COc1cccc(CC(=O)Nc2ccc(-c3nc(Cn4nc(C)cc4C)c(C)o3)cc2)c1	-84.8*
C[C@@H](NC(=O)C[C@H]1CC[C@@H]2[C@@H](COc3ccc(NS(=O)(=O)c4ccc(Cl)cc4)cc3C(=O)N2C)O1)c1ccccc1	-88.6*
COc1ccc2c(O[C@H]3CC4C(=O)N(C)CCCC/C=C\[C@@H]5C[C@@]5(C(=O)NS(=O)(=O)C5CC5)NC(=O)[C@@H]4C3)cc(-c3nc(C(C)C)cs3)nc2c1C (some centres undefined)	-74.0*
CN1CCC2(C=C(C(=O)N3CCCC3)c3ccccc32)CC1	-41.7
Fc1ccc(C2(c3noc(COc4cccnc4)n3)CCOC2)cc1 (centres undefined)	8.1
O=C(c1ccc2ncnc(N3CCCC3)c2c1)N1CCCC1	-37.5
CCn1c(C2CCCNC2)nn(Cc2ccc(Cl)s2)c1=O (centres undefined)	2.4
Cc1nc(-c2ccc(Cl)cc2)sc1-c1ccnc(SCc2ccccc2)n1	-61.8
COc1ccc(CC(=O)N2CCC(N(C)C)CC2C(=O)O)cc1 (centres undefined)	-4.5
Cc1cc(OCC(=O)Nc2ccc(C(=O)OCC(C)C)cc2)cc(C)c1Cl	-55.1
CCOc1ccccc1C(=O)N1CCC2(CC1)Nc1ccc(Cl)cc1-n1cccc12	-103.9*
O=c1[nH]n(CCO)c(=O)c2cccnc12	76.8
Cc1ccc(C)c(-c2nc(CN3CCc4c(sc5c4CCCC5)C3c3ccccc3)c(C)o2)c1 (centres undefined)	45.1
c1coc(CN2C[C@@H](OCCCn3cccn3)[C@@H]3OCCC[C@@H]32)c1	-30.4
Cc1oc(C2CCN(C(=O)Nc3cccc(Cl)c3C)CC2)nc1C(=O)N(C)C	14.6
Cc1cc(C)n(Cc2nc(-c3ccc(NC(=O)Cc4ccccc4C)cc3)oc2C)n1	41.2
OCc1cc(-c2cccc(N3CCNCC3)n2)ccc1F	0.3
O=C(NCc1ccccn1)C1CNCCN1C(=O)c1cnc2ccccc2c1 (centres undefined)	2.1
O=C(NCCSCc1ccco1)c1cnn(-c2ccccc2)c1C(F)(F)F	7.6
COc1ccc(Cc2ncc3c(n2)CN(C(=O)[C@@H](O)c2ccccc2)C3)cc1	0.4
C[C@H](CO)N1C[C@H](C)[C@H](CN(C)Cc2ccc(-c3ccccc3)cc2)Oc2ccc(N(C)C)cc2CC1=O	-82.8*
Cc1ncc(-c2ccncc2)c(CN(C)S(=O)(=O)c2ccc3c(c2)NC(=O)C(C)O3)n1 (centres undefined)	1.3
CCOc1ccc(-c2noc(-c3c(O)c4ccc(F)cc4n(CC)c3=O)n2)cc1	76.5

Assay outcomes: PubChem, Broad Institute
